Among all 320,000 compounds or so, about 22,000 (6.9%) were called active. Roughly 27% stayed inconclusive and do not appear here. The call rests on the fitted dose curve; in most records, active means well fitted inhibition curve with a large enough effect; inconclusive means small, poorly fitted or top-dose-only effect, or another doubt; inactive means no such curve, though single readings can be large or run the other way. The list comes from a sample in which actives are over-represented; it also holds similar structures and randomly drawn compounds. A call without a number means that no potency is given here.
assay: Primary qHTS for delayed death inhibitors of the malarial parasite plastid, 96 hour incubation; settings: P. falciparum luciferase reporter growth; series mostly up to 28.7 µM
Procedure, shortened: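 Plates of compound plus infected erythrocytes (2% hematocrit, 0.05% parasitemia final) incubate 96 hours, 37 C, 5% CO2. Detection reagent added; reduced luminescence from the parasites' luciferase reporter flags inhibition.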
Potency means the concentration at half of the fitted maximal effect.

SMILES | Potency
CCOc1ccc(C(C)=O)cc1COC(=O)CNC(=O)c1cccs1 | inactive
COc1ccc(CCNS(=O)(=O)c2cc3c(cc2C)NC(=O)CO3)cc1OC | inactive
CC(=O)c1ccc(NC(=O)Nc2ccc([N+](=O)[O-])cc2C)cc1 | 9.28 µM (active)
O=C(NNC(=O)c1cc(-c2ccccc2Cl)nc2ccccc12)c1csc(N2CCOCC2)n1 | inactive
O=C(CCC1CCN(C(=O)c2cccc(Cl)c2F)CC1)Nc1ccccc1 | inactive
CC(=O)N1CC(=O)N(CC(=O)Nc2ccc(Br)cc2)C1=S | inactive
Cc1nccn1CCCNC(=O)CC1C(=O)NCCN1Cc1ccc(Cl)c(F)c1 (stereo not drawn) | inactive
O=C(O)C1C2C=CC(C2)C1C(=O)NCc1ccccc1 (stereo not drawn) | inactive
Cc1ccc(SCCSc2ncccn2)cc1 | inactive
COc1cccc(CNS(=O)(=O)c2ccc3c(c2)N(C(C)=O)CCS3)c1 | inactive
CCOc1ccccc1NC(=O)C1CCCN(S(=O)(=O)c2ccccc2)C1 (stereo not drawn) | inactive
O=C(Nc1ccc(N2CCCCC2)cc1)c1cc(S(=O)(=O)N2CCOCC2)ccc1F | inactive
Cc1cc(C(=O)CSc2nc(N)cc(=O)[nH]2)c(C)n1Cc1ccco1 | inactive
COc1cc(NC(=S)N2CCCC(C)C2)cc(OC)c1OC (stereo not drawn) | 10.4 µM (active)
CC(C(=O)c1ccc(-c2ccccc2)cc1)[n+]1cccc(Br)c1 (stereo not drawn) | 2.33 µM (active)
CC(=O)O[C@]1(C(C)=O)CC[C@H]2[C@@H]3C=C(C)C4=CC(=O)CC[C@]4(C)[C@H]3CC[C@@]21C | 11.7 µM (active)
O=C(Nc1cccc2c1N(C(=O)c1ccco1)CCC2)c1ccco1 | inactive
Cc1cccc(OCC(=O)NCCCNC(=O)c2ccccn2)c1 | inactive
O=C(O)c1ccccc1-c1ccccc1C(=O)NCCc1ccccc1 | inactive
CCOC(=O)c1cc2c(nc1NC(=S)Nc1ccccc1)CC(C)(CC)OC2 (stereo not drawn) | 13.1 µM (active)
CCCCN(CCCC)CCNC(=O)CN1C(=O)COc2ccc(S(=O)(=O)N3CCOCC3)cc21 | inactive
CC(C)c1cc(C(=O)N/N=C/C(Br)=C/c2ccccc2)n[nH]1 | 3.29 µM (active)
CN(CC(=O)Nc1ccc(F)cc1)CC(=O)Nc1ccc(Cl)c(S(=O)(=O)N2CCOCC2)c1 | inactive

SMILES | Potency
O=S(=O)(NCc1cccnc1)c1ccc(Br)s1 | inactive
C=C1CCC(N(O)c2cc(C)on2)C(=C)CCC2C1CC2(C)C (stereo not drawn) | 4.65 µM (active)
COc1ccc(C2CC(=O)NC(=O)C2)cc1 | inactive
COc1ccc(CC(=O)Nc2ccc3c(c2)CCC3)cc1S(=O)(=O)N1CCOCC1 | inactive
CCOc1ccc(N2CC(C(=O)NCCN3C(=O)S/C(=C\c4cccnc4)C3=O)CC2=O)cc1 (stereo not drawn) | inactive
CC1CSc2nnc(CCc3ccccc3)n21 (stereo not drawn) | inactive
COc1ccc(C(C#N)(CC(=O)O)c2cnccn2)cc1OC (stereo not drawn) | inactive
Cc1nc(N)[nH]c(=O)c1Oc1cccc(C(F)(F)F)c1 | inactive
O=C(Nn1cnnc1)c1cc(Cl)ccc1Cl | inactive
O=c1oc2ccccc2c(CNc2ccccc2)c1[N+](=O)[O-] | inactive
OCC(CO)NC1C[C@](O)(CO)[C@@H](O)[C@H](O)[C@H]1O (stereo partly drawn) | inactive
NS(=O)(=O)c1ccc2nc(NC(=O)CS(=O)(=O)c3ccc(F)cc3)sc2c1 | inactive
CCOc1ccc(N(CC(=O)NCCc2ccc(OC)cc2)S(C)(=O)=O)cc1 | inactive
COc1cc(C(=O)OCC(=O)NC(C)CCc2ccccc2)cc(OC)c1OC (stereo not drawn) | inactive
COc1ccc(CC(=O)Nc2c(C(N)=O)oc3ccccc23)cc1 | inactive
O=C(Nc1ccc2c(c1)OCCO2)C1CCCN(c2ncccn2)C1 (stereo not drawn) | inactive
Cc1cc(C)c2c(Cn3ccnc3)cc(=O)oc2c1 | inactive
Nc1ccc(Cl)c(S(=O)(=O)Nc2ccccc2Cl)c1 | inactive
Nc1nonc1-n1nnc(C(=O)N/N=C/C2CCCCC2)c1-c1ccccc1 | inactive
CC1CN(C2CCCCC2)c2nc3c(c(=O)n(C)c(=O)n3C)n2C1 (stereo not drawn) | inactive
COc1c(C)c2c(c(O)c1C/C=C(\C)CCC(=O)O)C(=O)OC2 | 1.61 µM (active)
CCOC(=O)CN1CC23C=CC(O2)C(C(=O)Nc2ccc(F)cc2)C3C1=O (stereo not drawn) | inactive
COc1ccc(C(=O)NCC(=O)N/N=C/c2ccc([N+](=O)[O-])o2)cc1OC | 1.85 µM (active)

SMILES | Potency
O=C1c2cccc3cccc(c23)C(=O)N1CCCCCc1n[nH]c(=S)o1 | inactive
Cc1ccc(S(=O)(=O)N(C)c2ccc(OCC(=O)OCC(=O)N(CC#N)c3ccccc3)cc2)cc1 | inactive
O=C(NNS(=O)(=O)Cc1ccccc1)c1ccc([N+](=O)[O-])cc1 | inactive
COc1cccc(-c2noc(C3CCCN(C(=O)c4ccc(F)cc4)C3)n2)c1 (stereo not drawn) | inactive
COc1cccc(CSc2nc3nc(C)cc(C)n3n2)c1 | inactive
N#C/C(=C\c1ccc(-c2cccc([N+](=O)[O-])c2)o1)C(=O)NCCN1CCOCC1 | 10.4 µM (active)
COCCn1c(CN(Cc2ccccc2)Cc2ccccc2)nc2c1c(=O)n(C)c(=O)n2C | 2.94 µM (active)
O=c1c2cc([N+](=O)[O-])ccc2nc2n1CCC2 | inactive
COc1ccc(S(=O)(=O)N2CCCC2CNC(=O)C(=O)NC2CC2)cc1 (stereo not drawn) | inactive
Cc1cc(OCC(=O)N(C)c2c(N)n(Cc3ccccc3)c(=O)[nH]c2=O)c(C(C)C)cc1Cl | inactive
Cc1nn(CCOc2ccc(Br)cc2)c(C)c1[N+](=O)[O-] | 13.1 µM (active)
CCOc1ccc(NC(=S)N2CCC(NC(=O)c3ccccc3)CC2)cc1 | inactive
CC(c1ccccn1)N(C)C(=O)c1ccc2nc(Cc3cccc(Cl)c3)oc2c1 (stereo not drawn) | inactive
NC(=O)c1c(NC(=O)CSc2nc(N)cc(=O)[nH]2)sc2c1CCCC2 | inactive
CCn1cc(C(=O)NCc2ccc3c(c2)OCO3)c2cc(OC)c(OC)cc2c1=O | inactive
CC(NC(=O)C(C)(C)C)C(c1cccs1)N1CCN(Cc2ccccc2)CC1 (stereo not drawn) | inactive
NC(=O)c1cc(S(=O)(=O)NCCCc2ccco2)cs1 | inactive
Cc1cc([N+](=O)[O-])ccc1NC1CCCC1 | inactive
CCOCCCNC(=O)c1c[nH]c2cc(C)ccc2c1=O | inactive
O=C(COC(=O)c1ccc[nH]c1=O)Nc1ccc2c(c1)OC(F)(F)O2 | inactive
CSCCC(NC(=O)c1ccccc1)C(=O)N1CCCCCCC1 (stereo not drawn) | inactive
C=CCn1c(CNS(=O)(=O)c2ccc(Br)cc2)nnc1SC | inactive
